The list is not random: actives were taken first. Their share in the collection is about 18%.
IL-1B inflam inh: blocks inflammasome-driven IL-1 beta release | THP-1 LPS/ATP IL-1B secretion, AlphaLISA, 16 h; hits give low values | activity change, % at 57.5 µM | hit rate 4.7% among 360,000 | AID 743279; in the data active means activity change below about -50%; inconclusive means mostly about -30% to -49%
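Secreted IL-1B measured by AlphaLISA bead assay after 16 h compound exposure of THP-1 cells; compounds (final up to 57.5 uM) added 1 h before LPS (250 ng/mL) and ATP (1.25 mM) stimulation; lower signal means less secretion.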
Six1-Eya2 blk: inhibitors of human Six1/Eya2 interaction; Q15475+O00167; AlphaScreen GST-Six1/His-Eya2 binding, biochemical; hits give low values; activity change, % (no concentration beside the values); hit rate 0.56% among 360,000; in the data active means activity change below about -65%; inconclusive means mostly about -30% to -63%
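Six1/Eya2 binding was read as AlphaScreen signal after compounds were pinned into GST-Six1 plus His-tagged Eya2 (5X stock 250/500 nM) in pH 8.0 Tris/NaCl/TCEP buffer, beads added, then incubated 1 h, 37 C, dark.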
TDP1 cell noCPT: qHTS for Inhibitors of human tyrosyl-DNA phosphodiesterase 1 (TDP1): qHTS in cells in absence of CPT | Potency, µM (highest dose often 46.2 µM), inactives show at the top dose activity change, negative = growth inhibition, usual class: inhibitors | DT40 Tdp1-/- hTDP1 cells, no CPT, ATP luminescence, 48 h | AID 686978, 2013 | hit rate 15% among 420,000; further: potency means the concentration at half of the fitted maximal effect; nearly all actives have a fitted effect of over 55% in size
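A cellular qHTS used chicken DT40 cells lacking endogenous Tdp1 but carrying stably transfected human TDP1. Compounds were applied without camptothecin, and cell growth kinetics were judged by ATP-dependent luminescence after ≥48 hr.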
TDP1 inh: blocks human tyrosyl-DNA phosphodiesterase 1. Q9NUW8. recombinant TDP1, AlphaScreen DNA substrate cleavage. Potency, µM (top dose mostly 130 µM), inactives show at the top dose activity change, negative = inhibition, usual class: inhibitors. hit rate 0.28% among 350,000. AID 485290; further: potency means the concentration at half of the fitted maximal effect; nearly all actives have a fitted effect of over 40% in size
Target sequence (Q9NUW8 whole entry, looked up): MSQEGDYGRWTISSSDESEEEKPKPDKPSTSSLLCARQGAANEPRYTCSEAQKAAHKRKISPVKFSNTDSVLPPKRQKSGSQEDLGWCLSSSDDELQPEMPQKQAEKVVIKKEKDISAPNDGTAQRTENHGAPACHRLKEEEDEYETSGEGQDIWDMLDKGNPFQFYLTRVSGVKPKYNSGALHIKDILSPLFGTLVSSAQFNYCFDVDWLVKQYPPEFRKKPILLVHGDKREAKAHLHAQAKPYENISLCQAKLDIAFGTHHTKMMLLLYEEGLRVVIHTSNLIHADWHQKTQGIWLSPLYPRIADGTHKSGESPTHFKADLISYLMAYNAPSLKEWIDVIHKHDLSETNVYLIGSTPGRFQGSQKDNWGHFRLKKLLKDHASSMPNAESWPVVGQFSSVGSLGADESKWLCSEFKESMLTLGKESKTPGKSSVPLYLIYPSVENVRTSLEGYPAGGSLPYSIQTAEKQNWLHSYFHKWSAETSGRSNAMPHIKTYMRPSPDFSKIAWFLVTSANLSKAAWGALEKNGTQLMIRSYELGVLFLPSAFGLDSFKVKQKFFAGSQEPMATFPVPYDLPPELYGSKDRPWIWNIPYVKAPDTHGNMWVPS
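Signal: AlphaScreen proximity between streptavidin donor and anti-FITC acceptor beads on intact substrate. Reaction: Tdp1 1 nM, substrate 15 nM final, 5 min RT after 15 min compound preincubation.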
DT40 TDP1 CPT: DT40-hTDP1 cell growth loss with CPT; chicken DT40 Tdp1-/-;hTDP1 cells + 20 nM CPT, ATP luminescence, 48 h; Potency, µM (top dose mostly 46.2 µM), for inactives: at the top dose activity change, negative = growth inhibition, usual class: inhibitors; hit rate 12% among 420,000; AID 686979; further: potency means the concentration at half of the fitted maximal effect; nearly all actives have a fitted effect of over 55% in size
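Cell growth measured by CellTiter-Glo luminescence after a minimum 48 h, 37 C compound exposure with 20 nM CPT in Tdp1-knockout DT40 cells stably expressing hTDP1, seeded 400/well; qHTS titration format.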
CtBP-E1A inh: inhibitors of CtBP/E1A interaction. AlphaScreen GST-E1A/His-CtBP binding, 1536-well; hits give low values. hit rate 0.49% among 340,000. activity change, % (test concentration not listed); in the data active means activity change below about -65%; inconclusive means mostly about -30% to -63%
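GST-E1A and His-tagged CtBP (125 nM each as 5X stock) were preincubated with pin-transferred compound for 2 h at 37 °C in the dark, then glutathione donor and nickel acceptor beads were added for 1 h before AlphaScreen reading.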
Numbers without * were called inactive; [ ] = dose if it differs, or a comment. Unless noted, the call rests on the fitted dose curve; in most records, active means well fitted curve in the direction sought with a large enough effect; inconclusive means small, poorly fitted or top-dose-only effect, or another doubt; inactive means no such curve, though single readings can be large; an effect the other way counts as inactive or inconclusive. On the % scale 0 is the no-effect control and ±100 the full control effect.

`O=C(Nc1ccc([N+](=O)[O-])cc1)C(c1ccccc1)c1ccccc1` gave IL-1B inflam inh -8, Six1-Eya2 blk -8, TDP1 cell noCPT 18µM*, DT40 TDP1 CPT 18µM* and CtBP-E1A inh -2.
For COc1ccc(N/C=C2/CCCCC2=O)cc1 the results were IL-1B inflam inh -7, Six1-Eya2 blk -2, TDP1 cell noCPT inconclusive, TDP1 inh 7%, DT40 TDP1 CPT -9% and CtBP-E1A inh 1.
Screening CN1CCN(c2ccc(NC(=O)c3cc(S(N)(=O)=O)ccc3N3CCOCC3)cc2)CC1 returned IL-1B inflam inh -2, Six1-Eya2 blk 4, TDP1 cell noCPT 3%, TDP1 inh -3% and DT40 TDP1 CPT 10%.
CN1CCN(CCCNC(=O)c2ccc3nc(Cc4ccccc4)oc3c2)CC1 was read as TDP1 cell noCPT 2%, TDP1 inh 3% and DT40 TDP1 CPT 5%.
CC(C)c1ccc(S(=O)(=O)N2CCC(N3CCN(Cc4ccccc4)C(=O)C3=O)CC2)cc1 was read as TDP1 cell noCPT -21%, TDP1 inh 5% and DT40 TDP1 CPT inconclusive.
For Cc1ccc(OC(C)C(=O)Nc2ccncc2)cc1 (centres undefined) the results were IL-1B inflam inh 0, Six1-Eya2 blk -2, TDP1 cell noCPT 13µM* and DT40 TDP1 CPT inconclusive.
`CN(c1nnc(N)s1)C1CCCCC1` gave IL-1B inflam inh 12, Six1-Eya2 blk 0, TDP1 cell noCPT 1%, TDP1 inh -3%, DT40 TDP1 CPT 5% and CtBP-E1A inh 3.
Screening Cc1nc(Nc2ncc3c(n2)CC(C)(C)CC3=O)nc2ccccc12 returned IL-1B inflam inh -7, Six1-Eya2 blk 7, TDP1 cell noCPT 22%, DT40 TDP1 CPT -2% and CtBP-E1A inh 4.
`COc1ccc(S(=O)(=O)N(C(C)=O)c2ccc(OC(C)=O)c3ccccc23)cc1[N+](=O)[O-]` gave IL-1B inflam inh 124, Six1-Eya2 blk -13, TDP1 cell noCPT 3.7µM*, TDP1 inh 5% and DT40 TDP1 CPT 3.3µM*.
Cc1ccccc1Nc1ncnc(N)n1 was read as IL-1B inflam inh -11, Six1-Eya2 blk 6, TDP1 cell noCPT -2%, TDP1 inh 3%, DT40 TDP1 CPT 2% and CtBP-E1A inh 11.
COc1cccc2cc(C(=O)NCc3ccco3)c(=Nc3ccc(C(=O)O)cc3)oc12 was read as IL-1B inflam inh -85*, Six1-Eya2 blk 3, TDP1 cell noCPT 16µM*, TDP1 inh -7%, DT40 TDP1 CPT inconclusive and CtBP-E1A inh 11.
Screening CCCCN(CCCC)CCNC(=O)c1cn(CC)c2ccc(S(=O)(=O)N(C)C3CCCCC3)cc2c1=O returned IL-1B inflam inh -17, Six1-Eya2 blk 1, TDP1 cell noCPT 6.5µM*, TDP1 inh 3% and DT40 TDP1 CPT 4.6µM*.
For CSCC[C@H](N)C(=O)N[C@@H](CCCN=C(N)N)C(=O)N[C@@H](Cc1ccccc1)C(=O)N[C@@H](Cc1ccccc1)C(=O)N[C@H](C(=O)O)C(C)C the results were TDP1 inh 6%.
Cc1ccnc(SCCn2c(N3CCC(C)CC3)nc3c2c(=O)n(C)c(=O)n3C)n1 was read as IL-1B inflam inh 48, Six1-Eya2 blk 2, TDP1 cell noCPT 23µM*, DT40 TDP1 CPT inconclusive and CtBP-E1A inh 2.
Screening O=C(Nc1ccc(Oc2ccccc2)nc1)C1CCN(Cc2ccco2)CC1 returned IL-1B inflam inh -12, Six1-Eya2 blk 3, TDP1 cell noCPT -26%, TDP1 inh 4%[56.1 µM], DT40 TDP1 CPT -16% and CtBP-E1A inh 0.
`Clc1cccc(CN2CCc3c([nH]c4ccccc34)C2)c1Cl` gave IL-1B inflam inh -62*, Six1-Eya2 blk -11, TDP1 cell noCPT 23µM* and DT40 TDP1 CPT inconclusive.
`Cc1cccc(NS(=O)(=O)c2ccc3c(c2)Cc2cc(S(=O)(=O)Nc4cccc(C)c4C)ccc2-3)c1C` gave IL-1B inflam inh 7, Six1-Eya2 blk -4, TDP1 cell noCPT 5.2µM*, TDP1 inh 4%, DT40 TDP1 CPT 6.5µM* and CtBP-E1A inh -2.
Cc1cc(NC(=O)Cn2nnc3sc4c(c3c2=O)CCCC4)no1 was read as IL-1B inflam inh -10, Six1-Eya2 blk -4, TDP1 cell noCPT -21%, TDP1 inh 0%, DT40 TDP1 CPT -11% and CtBP-E1A inh -13.
`CCN1CCN(c2cc(C)c3cc(NC(=O)c4cccs4)ccc3n2)CC1` gave IL-1B inflam inh inconclusive, Six1-Eya2 blk -9, TDP1 cell noCPT inconclusive, TDP1 inh 6%, DT40 TDP1 CPT inconclusive and CtBP-E1A inh -19.
Screening COc1ccc(C(O)P(=O)(OCCC(C)C)c2ccc(N(C)C)cc2)cc1OC (centres undefined) returned Six1-Eya2 blk -1, TDP1 cell noCPT -7%, TDP1 inh -1%, DT40 TDP1 CPT 9% and CtBP-E1A inh 2.
For O=S(=O)(Nc1nc(-c2ccccc2)cs1)c1cc(Cl)ccc1Cl the results were IL-1B inflam inh 24, Six1-Eya2 blk -6, TDP1 cell noCPT -5%, TDP1 inh 6%, DT40 TDP1 CPT 9% and CtBP-E1A inh -9.
CC1=NC(Nc2nc(C)c3ccccc3n2)=NC(C)(C)C1 was read as IL-1B inflam inh -100*, Six1-Eya2 blk -2, TDP1 cell noCPT 16µM*, TDP1 inh 6%, DT40 TDP1 CPT 21µM* and CtBP-E1A inh -1.
Screening CN(C(=O)c1ccc(NC(=O)Cc2cccc(NC(=O)C3CCCN(C(=O)C4CCCC4)C3)c2)cc1)C1CC1 (centres undefined) returned IL-1B inflam inh -8, Six1-Eya2 blk -1, TDP1 cell noCPT inconclusive, DT40 TDP1 CPT -26% and CtBP-E1A inh -1.
Screening COc1ccc(NC(=O)N(CCC(C)C)C(C)c2ccccn2)c(OC)c1 (centres undefined) returned IL-1B inflam inh -11, Six1-Eya2 blk -9, TDP1 cell noCPT inconclusive, TDP1 inh -2%, DT40 TDP1 CPT 23µM* and CtBP-E1A inh 0.
`CC(C)(C)NC(=O)C(c1ccncc1)n1c(=O)c(-c2cc3ccccc3[nH]2)nc2ccccc21` (centres undefined) gave IL-1B inflam inh -123*, Six1-Eya2 blk 52, TDP1 cell noCPT 16µM*, DT40 TDP1 CPT 23µM* and CtBP-E1A inh -11.
For Oc1cccc(/C=N/N2CCCCC2)c1O the results were IL-1B inflam inh -3, Six1-Eya2 blk -11, TDP1 cell noCPT inconclusive and DT40 TDP1 CPT -24%.

High-throughput results from PubChem BioAssay.
